{
  "source": "PubChem BioAssay (NCATS)",
  "note": "Values joined by “and” are separate entries in the source; they are usually repeats but may differ in a detail not shown here. Equal entries are not always repeated. Records with an inconclusive call do not appear. Unmarked numbers belong to inactive results. Active and inactive are the calls of the source. Calls follow the shape of the dose curve; as a rule, active = well fitted inhibition curve with a large enough effect; inconclusive = small, poorly fitted or top-dose-only effect; inactive = no such curve, though single readings can be large or run the other way. % is scaled to controls: 0 for no effect and ±100 for the full control effect; potency is read from the fitted curve at half-maximal effect.",
  "data": [
    {"assay": "Primary qHTS for inhibitors of nuclear receptor binding SET domain protein 2 (NSD2) in an RCH-ACV wild type WT cells (2C) (AID 1645877); also: nearly all actives have a fitted effect of over 70% in size", "settings": "RCH-ACV NSD2 WT (2C) viability, CellTiter-Glo, 72 h; series mostly up to 44.9 µM; activity change, negative = cell killing: at the top concentration", "values": [
      {"smiles": "CN[C@H]1[C@H](O)[C@H](O[C@@H]2[C@@H](O)[C@H](O[C@H]3O[C@H]([C@H](C)O)[C@@H](O)[C@H](O)[C@H]3N)[C@@H](N)C[C@H]2N)OC[C@@]1(C)O", "outcome": "inactive"},
      {"smiles": "CN(C(=O)Cc1ccccc1)C(CN1CCCC1)c1ccccc1", "note": "(stereo not drawn)", "activity change, negative = cell killing": "-11.1% (inactive)"},
      {"smiles": "CN(C)CCc1c[nH]c2ccc(CN3CCN(C)S3(=O)=O)cc12", "activity change, negative = cell killing": "-14.8% (inactive)"},
      {"smiles": "COC1CC(OC2CCC3(C)C(CCC4C3CCC3(C)C(C5=CC(=O)OC5)C(OC(C)=O)CC43O)C2)OC(C)C1OC1OC(CO)C(O)C(O)C1O", "note": "(stereo not drawn)", "Potency": "1210 nM (active)"},
      {"smiles": "CCCN1CCO[C@H]2c3cc(O)ccc3OC[C@@H]21", "outcome": "inactive"},
      {"smiles": "C/C=C(\\C)C(=O)O[C@H]1[C@H](OC(C)=O)[C@]2(CO)[C@H](O)[C@H](O)[C@]3(C)C(=CCC4[C@@]5(C)CC[C@H](O[C@@H]6O[C@H](C(=O)O)[C@@H](O)[C@H](O[C@@H]7OC[C@H](O)[C@H](O[C@@H]8OC[C@H](O)[C@H](O)[C@H]8O)[C@H]7O)[C@H]6O[C@@H]6O[C@H](CO)[C@@H](O)[C@H](O)[C@H]6O)C(C)(C)C5CC[C@]43C)[C@@H]2CC1(C)C", "note": "(stereo partly drawn)", "activity change, negative = cell killing": "2.35% [at 9.23 µM]"},
      {"smiles": "C[C@@H]1C(=O)O[C@H]2[C@H](O)[C@@]34[C@@H]5OC(=O)[C@@]3(O[C@@H]3OC(=O)[C@@H](O)[C@@]34[C@H](C(C)(C)C)[C@H]5O)[C@@]12O", "activity change, negative = cell killing": "-7.92% [at 17.3 µM] (inactive)"},
      {"smiles": "C=C1[C@@H]2CC[C@@]3(C)[C@H](c4ccoc4)OC(=O)C[C@]13O[C@H]1CC(=O)C(C)(C)[C@H](C(OC(C)=O)C(=O)OC)[C@]12C", "note": "(stereo partly drawn)", "activity change, negative = cell killing": "-14.1% [at 17.3 µM] (inactive)"},
      {"smiles": "C/C(O)=C(\\C#N)C(=O)Nc1cc(Br)ccc1Br", "Potency": "inactive"},
      {"smiles": "Cn1ncnc1COc1nn2c(-c3c(F)cccc3F)nnc2cc1C1CCC1", "outcome": "inactive"},
      {"smiles": "COC(=O)C1(C)CCC(O)C2(C)c3cc(O)c(C(C)C)cc3C(O)C(OC(C)=O)C12", "note": "(stereo not drawn)", "outcome": "inactive [at 17.3 µM]"},
      {"smiles": "N#C[C@@H](O[C@@H]1O[C@H](CO[C@@H]2O[C@H](CO)[C@@H](O)[C@H](O)[C@H]2O)[C@@H](O)[C@H](O)[C@H]1O)c1ccccc1", "activity change, negative = cell killing": "-31% [at 17.3 µM] (inactive)"},
      {"smiles": "CC(=O)OC1CC(O)C(C)(C)C2CC(OC(C)=O)C3(C)C(CCC4(C)C(c5ccoc5)C(=O)C5OC543)C12C", "note": "(stereo not drawn)", "activity change, negative = cell killing": "-23.8% [at 17.3 µM] (inactive)"},
      {"smiles": "CCN1CC2(COC)C3[C@@H](OC)C4C1C3(C1C[C@]3(O)[C@H](OC(=O)c5ccccc5)C1[C@]4(OC(C)=O)[C@@H](O)[C@@H]3OC)[C@H](OC)C[C@H]2O", "note": "(stereo partly drawn)", "activity change, negative = cell killing": "2.23% (inactive)"},
      {"smiles": "CN1[C@@H]2CC[C@H]1CC(OC(=O)C1C=Nc3ccccc31)C2", "note": "(stereo partly drawn)", "activity change, negative = cell killing": "-17% (inactive)"},
      {"smiles": "C[C@@]1(C(=O)O)CC[C@]2(C)CC[C@]3(C)C4=CC(=O)c5cc(O)c(O)cc5[C@]4(C)CC[C@@]3(C)[C@@H]2C1", "activity change, negative = cell killing": "-18.9% [at 17.3 µM] (inactive)"},
      {"smiles": "C=CC(C)(C)c1[nH]c2cccc3c2c1C[C@@H]1[C@@H]3[C@@H](OC(C)=O)[C@H](C)CN1C", "activity change, negative = cell killing": "1.05% (inactive)"},
      {"smiles": "CC(C)(C)c1cc(C(C)(C)C)c2c(c1)C(O)(C(F)(F)F)C(=O)O2", "note": "(stereo not drawn)", "activity change, negative = cell killing": "-15.1% (inactive)"},
      {"smiles": "CCOc1ccccc1-n1c(C(C)N2CCN(C(=O)COc3ccc(Cl)cc3)CC2)nc2ccccc2c1=O", "note": "(stereo not drawn)", "Potency": "365 nM (active) and 372 nM (active)"},
      {"smiles": "CC(C)C1(OO)C=C2C(=O)CC3C(C)(C(=O)O)CCCC3(C)C2CC1", "note": "(stereo not drawn)", "activity change, negative = cell killing": "-6.75% (inactive)"},
      {"smiles": "C/C(=C\\c1csc(C)n1)[C@@H]1C[C@@H]2O[C@]2(C)CCC[C@H](C)[C@H](O)[C@@H](C)C(=O)C(C)(C)[C@@H](O)CC(=O)O1", "Potency": "5.9 nM (active)"},
      {"smiles": "COC(=O)N1CCN(C(=O)Cc2ccc(Cl)c(Cl)c2)[C@@H](CN2CCCC2)C1", "outcome": "inactive"},
      {"smiles": "COC(=O)C12C(=O)C(C)(O)C(=O)C1(C)C(C)=CC1C34CCC(OC3=O)C(C)(CO)C4CCC12C", "note": "(stereo not drawn)", "outcome": "inactive [at 17.3 µM]"},
      {"smiles": "CCN1C[C@]2(COC(=O)c3ccccc3N3C(=O)C[C@H](C)C3=O)CC[C@H](OC)[C@@]34[C@@H]5C[C@H]6[C@H](OC)[C@@H]5[C@](O)(C[C@@H]6OC)[C@](O)([C@@H](OC)[C@H]23)[C@@H]14", "outcome": "inactive"},
      {"smiles": "COC1C(O)C(C)OC(OC2C(CO)O[C@@H](O[C@@H]3CC4CCC5C(CC[C@]6(C)[C@@H](C7=CC(=O)OC7)CC[C@]56O)[C@@]4(C)[C@H](O)C3)C(O)C2O)C1O", "note": "(stereo partly drawn)", "Potency": "483 nM (active)"},
      {"smiles": "C=C[C@H]1[C@H](O[C@@H]2O[C@H](CO)[C@@H](O)[C@H](O)[C@H]2O)OC=C2C(=O)OCC[C@H]21", "activity change, negative = cell killing": "0.329% (inactive)"},
      {"smiles": "C[C@H]1O[C@@H](O[C@H]2C[C@@H](O)[C@]3(CO)C4C(CC[C@]3(O)C2)[C@@]2(O)CC[C@H](C3=CC(=O)OC3)[C@@]2(C)C[C@H]4O)[C@@H](O)[C@@H](O)[C@H]1O", "note": "(stereo partly drawn)", "Potency": "383 nM (active)"},
      {"smiles": "C=CC(C)(O)CC/C=C(\\C)C(=O)O[C@H]1[C@H](O)[C@@H](CO)O[C@@H](OC(=O)[C@]23CCC(C)(C)CC2C2=CCC4[C@@]5(C)CC[C@H](O[C@@H]6O[C@H](CO[C@@H]7OC[C@H](O)[C@H](O)[C@H]7O[C@@H]7OC[C@@H](O)[C@H](O)[C@H]7O)[C@@H](O)[C@H](O)[C@H]6O)C(C)(C)C5CC[C@@]4(C)[C@]2(C)CC3)[C@@H]1OC1OC(C)C(O[C@@H]2OC[C@@H](O)[C@H](O[C@@H]3OC[C@@H](O)[C@H](O)[C@H]3O)[C@H]2O)C(O)C1O", "note": "(stereo partly drawn)", "activity change, negative = cell killing": "-28.4% [at 9.23 µM]"}
    ]}
  ]
}
